Assay results: PubChem BioAssay (Tox21)
Where “and” joins values, the source holds several entries; their conditions need not be identical. Equal entries are not always repeated. Records with an inconclusive call do not appear. More than one record can exist for a structure, and the calls need not agree. Calls of active or inactive are those of the source. Unless noted, calls come from the whole dose curve; as a rule, active = well fitted curve in the direction sought with a large enough effect in the repeat runs; inconclusive = weak or mixed curves; inactive = no such curve, though single readings can be large; an effect the other way counts as inactive or inconclusive.

Key:
[1] = qHTS assay to identify small molecule antagonists of the vitamin D receptor (VDR) signaling pathway - cell viability counter screen (AID 743225); note: nearly all actives have a fitted effect of over 50% in size
In short: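 HEK293T VDR-bla; cpd + 1a,25-(OH)2D3 3 nM final, 16 h 37C/5% CO2; B/G FRET substrate 2 h RT; then CellTiter-Glo 30 min RT, luminescence.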

[2] = qHTS assay to identify small molecule agonists of the NFkB signaling pathway (AID 1159509; active = well fitted curve in the direction sought with a large enough effect in the signal ratio in the repeat runs, not every such curve was filed as active; the % refers to the signal ratio; note: series mostly up to about 61 µM)
In short: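 Beta-lactamase reporter assay run in quantitative high-throughput format on an NF-kB-responsive ME-180 line, with 5 hr compound treatment and a FRET-based blue/green fluorescence readout.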

[3] = qHTS assay to identify small molecule agonists of the NFkB signaling pathway - cell viability counter screen (AID 1159515; calls by dose curve; note: series mostly up to about 61 µM; nearly all actives have a fitted effect of over 55% in size)
In short: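 Cells are seeded (2,000 NFkB-bla ME-180 per well), rested overnight, and dosed with DMSO-dissolved compounds for 5 hr at 37 C. Viability is then read by CellTiter-Glo luminescence after 30 min at room temperature.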

[4] = qHTS assay to identify small molecule agonists of the endoplasmic reticulum stress response signaling pathway (AID 1159516; active = well fitted activation curve with a large enough effect in the signal ratio in the repeat runs, not every such curve was filed as active; the % refers to the signal ratio)
In short: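 Cells are seeded at 1,500 per well and incubated overnight. Compounds in DMSO are added for 5 hr at 37 C, then beta-lactamase FRET substrate for 2 hr at room temperature, and fluorescence at 460 and 530 nm is measured.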

[5] = qHTS assay to identify small molecule agonists of the endoplasmic reticulum stress response signaling pathway - cell viability counter screen (AID 1159517; calls by dose curve;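 note: HeLa cells carrying an ER stress response element beta-lactamase reporter; series mostly up to about 61 µM; nearly all actives have a fitted effect of over 50% in size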)
In short: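 After overnight attachment, ESRE-bla HeLa cells were treated with Tox21 library compounds for 5 hr. CellTiter-Glo luminescence, read 30 min post-addition at room temperature, reported viability.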

[6] = qHTS assay to identify small molecule agonists of the AP-1 signaling pathway - cell viability counter screen (AID 1159525; calls by dose curve; note: nearly all actives have a fitted effect of over 55% in size)
In short: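 Intracellular ATP by Cell Titer Glo luminescence (30 min, RT) in the same ME-180 AP-1-bla wells after the 5 h compound exposure at 37 °C. Normalised to tetra n-octyl ammonium bromide and DMSO controls.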

[7] = qHTS assay to identify small molecule agonists of the AP-1 signaling pathway (AID 1159526; calls by dose curve)
[8] = qHTS assay to identify small molecule agonists of the RXR signaling pathway - cell viability counter screen (AID 1159529); note: nearly all actives have a fitted effect of over 50% in size; note: potency is the fitted concentration of half-maximal effect
In short: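 Steps: seed RXR-alpha-UAS-bla HEK 293T cells in assay medium containing 2% charcoal-stripped FBS; incubate 5 hr; add compounds in DMSO; incubate 16 hr at 37 C; after the bla read, add CellTiter-Glo and read luminescence at 30 min.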

[9] = qHTS assay to identify small molecule antagonists of the retinoic acid receptor (RAR) signaling pathway (AID 1159552; note: nearly all actives have a fitted effect of over 50% in size; note: potency is the fitted concentration of half-maximal effect)
In short: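 Retinol at 1 uM final stimulated RARE-luciferase expression in C3RL4 cells exposed to test compounds for 6 hr at 37 C. Reduced luminescence, read 30 min after detection reagent, indicated pathway antagonism.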

[10] = qHTS assay to identify small molecule agonists of the retinoic acid receptor (RAR) signaling pathway (AID 1159553); note: potency is the fitted concentration of half-maximal effect
In short: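 Seed C3RL4 reporter cells at 1,000 per well and incubate overnight at 37 C. Add compounds in DMSO, incubate 6 hr. Add luciferase reagent, wait 30 min at room temperature, read luminescence.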

[11] = qHTS assay to identify small molecule antagonists of the retinoid-related orphan receptor gamma (ROR-gamma) signaling pathway - cell viability counter screen (AID 1159520); note: nearly all actives have a fitted effect of over 50% in size
In short: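 Cytotoxicity was read from cellular ATP (CellTiter-Glo luminescence) after 16 hr at 37 C with 1 uM doxycycline induction. The inducer was added 2 hr after compound transfer to Tet-on ROR gamma CHO cells.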

[12] = target: Nuclear receptor ROR-gamma (Homo sapiens) (UniProt P51449); assay: qHTS assay to identify small molecule antagonists of the retinoid-related orphan receptor gamma (ROR-gamma) signaling pathway (AID 1159521)
In short: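 Cells were plated, rested 4 h at 37 C, exposed to compounds for 2 h, then given 1 uM final doxycycline hyclate to induce RORγ expression. After 16 h, ONE-Glo luminescence from the ROR response element reporter was measured.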

[13] = target: Retinoic acid receptor RXR-alpha (Homo sapiens) (UniProt P19793); assay: qHTS assay to identify small molecule agonists of the RXR signaling pathway (AID 1159527; calls by dose curve; note: nearly all actives have a fitted effect of over 35% in size)
In short: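 Cells plated at 2,000/well, rested 5 hr at 37 C, pin-dosed with DMSO compound solutions, incubated 16 hr, then loaded with B/G FRET substrate for 2 hr at RT before dual-emission fluorescence reading.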

[14] = qHTS assay to identify small molecule antagonists of the retinoid acid receptor (RAR) signaling pathway - cell viability counter screen (AID 1159551); note: nearly all actives have a fitted effect of over 35% in size
In short: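 Cells (C3RL4) are plated, incubated overnight, dosed with compound in DMSO, then given retinol at 1 uM final. After 6 h at 37 C, CellTiter-Glo is added and luminescence read following 30 min at room temperature.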

[15] = qHTS assay to identify small molecule antagonists of the estrogen related receptor (ERR) signaling pathway - cell viability counter screen (AID 1224818); note: series mostly up to about 46 µM
In short: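 ERR cells, 2,000/well; 6 h settle at 37 C/5% CO2; compound pin transfer (DMSO); 17.5 h at 37 C; CellTiter-Fluor, 30 min, fluorescence read.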

[16] = qHTS assay to identify small molecule antagonists of the estrogen related receptor signaling pathway with the pleiotropic PPARgamma coactivator (PGC) cell viability counter screen (AID 1224822;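 note: series mostly up to about 46 µM; viability read after 17.5 h compound exposure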)
In short: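 Multiplexed viability counter screen run in PGC/ERR cells treated with compounds for 17.5 h at 37 C; live-cell protease signal measured by CellTiter-Fluor fluorescence.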

[17] = qHTS assay to identify small molecule antagonists of the estrogen related receptor (ERR) signaling pathway (AID 1224819)
In short: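 qHTS in ERR cells, 2,000/well, 1536 format. Cpd (DMSO) added after 6 h settle, 18 h 37 C. One-Glo luminescence, 30 min RT.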

[18] = qHTS assay to identify small molecule agonists of the estrogen related receptor (ERR) signaling pathway (AID 1224820)
In short: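 Following a 6 h settling period, 2,000 ERR cells per well receive DMSO-dissolved compounds by pin tool and incubate 18 h at 37 C; agonist activity is scored from One-Glo luminescence read 30 min post-addition.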

[19] = tested on: estrogen-related receptor alpha (ERRalpha) with PGC-1alpha coactivator, human; assay: qHTS assay to identify small molecule antagonists of the estrogen related receptor signaling pathway with the pleiotropic PPARgamma coactivator (PGC) (AID 1224821; calls by dose curve)
In short: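 Screening used NTP's PGC/ERR cells, dosed via pin tool with compound in DMSO alongside positive and negative controls. After 18 h at 37 C, One-Glo reagent sat 30 min at room temperature before luminescence detection.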

[20] = qHTS assay to identify small molecule agonists of the estrogen related receptor signaling pathway with the pleiotropic PPARgamma coactivator (PGC) (AID 1224823)
In short: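 In this quantitative high-throughput screen, an 18 h, 37 C treatment of PGC/ERR cells with compounds in DMSO preceded a One-Glo luminescence read taken after 30 min at room temperature.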

Measured: Potency

Retinoic acid receptor RXR-alpha (Homo sapiens), sequence (P19793 whole entry, looked up): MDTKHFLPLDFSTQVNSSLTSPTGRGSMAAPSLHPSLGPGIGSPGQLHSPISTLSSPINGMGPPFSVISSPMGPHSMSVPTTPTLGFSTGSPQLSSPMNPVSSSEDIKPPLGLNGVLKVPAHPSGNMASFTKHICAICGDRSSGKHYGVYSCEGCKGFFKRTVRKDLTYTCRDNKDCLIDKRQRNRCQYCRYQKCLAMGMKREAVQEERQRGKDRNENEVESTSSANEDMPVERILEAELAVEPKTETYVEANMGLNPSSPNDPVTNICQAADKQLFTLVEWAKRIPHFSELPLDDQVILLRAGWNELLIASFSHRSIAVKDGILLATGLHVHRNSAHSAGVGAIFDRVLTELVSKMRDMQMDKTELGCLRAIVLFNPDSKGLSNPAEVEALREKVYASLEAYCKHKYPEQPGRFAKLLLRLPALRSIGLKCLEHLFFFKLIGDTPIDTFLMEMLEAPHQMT

C=CC(C)(C)CC(=O)OC
inactive: [1] | [2] | [3] | [4] | [5] | [6] | [7] | [8] | [10]
active: [9] 15.4 µM

Cc1oncc1C(=O)Nc1ccc(C(F)(F)F)cc1
active: [10] 3.06 µM and 2.98 µM
43.6 µM (active) and inactive: [8]
not listed: [5] | [9] | [17] | [18] | [19] | [20]
inactive: all other assays above

N#C/C(=C1/SC[C@@H](c2ccc(Cl)cc2Cl)S1)n1ccnc1
inactive: [2] | [3] | [4] | [5] | [6] | [7] | [14] | [10]

C(=C\c1ccccc1)/CN1CCN(C(c2ccccc2)c2ccccc2)CC1
inactive: [1] | [2] | [3] | [4] | [5] | [6] | [15] | [16]

CC(=N\O)/C(C)=N/O
inactive: [2] | [3] | [4] | [5] | [6] | [7] | [13] | [8] | [14] | [10]

CCCc1c(OCCCOc2ccc(OCC(=O)O)cc2)ccc(C(C)=O)c1O
inactive: [2] | [3] | [4] | [5] | [6] | [15] | [17] | [18] | [19] | [16] | [20]

CC1(C)C2=CCCC(C)(C)[C@]23CC[C@H]1C3
inactive: [2] | [3] | [4] | [5] | [6] | [7] | [14] | [10]

CC1=C(/C=C/C(C)=C\C=C\C(C)=C\C(=O)O)C(C)(C)CCC1
inactive: [2] | [3] | [4] | [5] | [6] | [7] | [14] | [9]
active: [10] 68.6 nM

CCCCN(CCCC)CCCOC(=O)c1ccc(N)cc1
inactive: [2] | [3] | [4] | [5] | [6] | [7] | [13] | [14] | [10]

CCCCN(CCCC)C(=S)SSC(=S)N(CCCC)CCCC
active: [8] 48.5 µM | [10] 1520 nM
inactive: [2] | [3] | [4] | [5] | [6] | [14] | [9]

CCCCC1C(=O)N(c2ccccc2)N(c2ccc(O)cc2)C1=O (configuration not stated)
inactive: [2] | [3] | [4] | [5] | [9]

COc1ccc(CCC(=O)c2c(O)cc(O[C@@H]3O[C@H](CO)[C@@H](O)[C@H](O)[C@H]3O[C@@H]3O[C@@H](C)[C@H](O)[C@@H](O)[C@H]3O)cc2O)cc1O
inactive: [1] | [2] | [3] | [4] | [5] | [6] | [7] | [8] | [14] | [9] | [10]
